89 compounds from PubChem BioAssay AID463173 (ICCB-Longwood Screening Facility, Harvard Medical School, 2010) can be followed below.

SMILES strings stand for the structures. About 4,300 (8.3%) of roughly 52,000 compounds were called active. This excerpt belongs to a sample that is enriched for actives. A number with no mark means an inactive call. Cut-off read from the data, not from the text of the source: active = survival mostly below about 52% (no sharp cut-off); inactive = mostly above about 56%.

In this assay the test system is DeltatarO mutant. Nature of the assay: S. aureus survival, RN4220 and DeltatarO strains – OD600, teichoic acid synthesis inhibitors, primary screen (AID 463173). Conditions: S. aureus RN4220 wild type/DeltatarO growth, OD600, 18 h, stronger effect = lower value, screened at 18.75 µg/mL (by protocol).
For the compound `CC(=O)Nc1nc(SCc2ccccc2Cl)n[nH]1`, the survival is 91%.
For `O=C1c2[nH]nc(-c3ccccc3O)c2C(c2ccccc2F)N1Cc1cccnc1` (centres undefined) the value was 87%.
Turning to `COC(=O)c1ccccc1NC(=O)c1cc(=O)c2ccc(C)c(C)c2o1`, the survival is 72%.
Regarding `Cc1ccc(-n2ncc(C(=O)NCc3ccccn3)c2C2CCN(C(=O)OC(C)(C)C)CC2)cc1C`, the survival is 102%.
For `O=C(NC1CCCCC1)N(Cc1ccccc1)Cc1cc2cc3c(cc2[nH]c1=O)OCCO3` the value was 52%; for `C=CCc1ccccc1OCCn1c(C2CC(=O)N(Cc3ccc(F)cc3)C2)nc2ccccc21` (centres undefined), 0% (active).
In the case of `Cc1nn(C)c2c1c(-c1ccccc1)cc(=O)n2Cc1ccccc1F` it was 109%.
In the case of `O=C(/C=C/c1ccco1)ON1C(=O)c2ccccc2C1=O` it was 91%; in that of `C#CCN1CCOCC1`, 99%.
On to `COc1cccc(NC(=O)N(Cc2c[nH]c3ccccc23)C2CCCCCC2)c1`, for which the survival is 46%.
In the case of `Cc1ccc(NC(=O)c2cc(S(=O)(=O)NC3CCCCCC3)ccc2F)cc1F` it was 92%.
For `COc1ccccc1-c1cc2nc(C)c(CCC(=O)Nc3ccc(Br)c(C)c3)c(C)n2n1` the value was 67%.
Turning to `CCOc1ccccc1CN1CCc2nc(N3CCN(c4ccccc4F)CC3)ncc2C1`, the survival is -4% (active).
For `COc1ccc(-c2nc3ccccc3o2)cc1NC(=O)c1cc([N+](=O)[O-])ccc1N1CCOCC1` the value was 44% (active); for `CCOC(=O)c1c(S(=O)(=O)N2CCC(C(=O)Nc3cccc(C)n3)CC2)c(C)n(C)c1C`, 94%.
In the case of `CN1CCN(C(=O)C(=O)Nc2c3c(nn2-c2cccc(Cl)c2)CSC3)CC1` it was 76%.
In the case of `CC(C)CC(C(=O)NCC1CCN(Cc2ccc(F)cc2)CC1)N1Cc2ccccc2C1=O` (centres undefined), the survival is 94%.
For `Cc1ccc(C2Nc3ccccc3-n3c(-c4ccccc4)c4c(=O)n(C)c(=O)n(C)c4c32)cc1` (centres undefined) the value was 41% (active); for `CCSc1nc2c([nH]c3ccccc32)c(=O)n1-c1ccc(F)cc1`, 87%; for `CCn1c(=O)c(=O)n(CC)c2cc(N3CCCCC3)c(NC(=O)c3ccccc3OC)cc21`, 91%.
For `COc1cccc(C(=O)NCC(c2ccc(N(C)C)cc2)N2CCc3ccccc32)c1` (centres undefined) the value was 144%; for `CCCCN(CC)CCCNC(=O)c1nn(-c2ccc(OC)cc2)c(=O)c2c1c1ccccc1n2C`, 123%; for `COc1ccc2c(c1)CCc1c(C(=O)Nc3cnn(Cc4ccc(Cl)cc4Cl)c3)noc1-2`, 142%.
As to `CN1C(C(=O)Nc2cccc(O)c2)=CC(c2ccco2)=NS1(=O)=O`, the survival is 88%.
On to `CC1CCN(C(=O)C(C)Sc2nc(-c3ccccc3)cc(C(F)(F)F)n2)CC1` (centres undefined), for which the survival was -1% (active).
In the case of `O=C(Cn1nc(-c2ccc(Cl)cc2)c2ccccc2c1=O)Nc1cccc(C(F)(F)F)c1` it was 34% (active); in that of `Cc1ccccc1CS(=O)(=O)Cc1ccc(C(=O)NCCc2ccc(Cl)cc2)o1`, 76%.
For `COc1ccc(-c2noc(-c3ccc(NCc4ccco4)c([N+](=O)[O-])c3)n2)cc1OC` the value was 43% (active); for `COc1ccc(Cn2c(=O)c3cccnc3n(CC(=O)Nc3c(C)cc(C)cc3C)c2=O)cc1`, 87%; for `COc1cc(NC(=O)c2cc(Cl)c(OC)c(Cl)c2)ccc1NC(=O)c1cc2ccccc2o1`, 82%.
In the case of `CCSc1nc(-c2cccc(Cl)c2)nc2c1Cc1c(CO)cnc(C)c1O2` it was 116%; in that of `Cc1cc(-c2ccccc2)n2ncc(C#N)c2n1`, 96%.
Regarding `Cc1cc(C)cc(OCCCn2c(CCNC(=O)C3CCCCC3)nc3ccccc32)c1`, the survival is 35%.
In the case of `O=S(=O)(c1ccc(Cl)cc1)c1nnn2c1nc(NC1CCCCC1)c1sccc12` it was 41%.
`O=C(Nc1cccc(Cl)c1Cl)c1ccc2c(c1)N(Cc1cccc(Cl)c1)C(=O)c1ccccc1S2(=O)=O`: the survival is 108%.
In the case of `CCCn1c(CCC(=O)Nc2ccc(OCC)cc2)nc2cccnc21`, the survival was 93%.
Regarding `CSc1ccc(CNC(=O)c2cc3c(=O)n(Cc4ccco4)ccc3nc2C)cc1`, the survival is 94%.
As to `CCC1=Nc2cc(C(=O)NCc3ccc(C)cc3)ccc2Sc2ccc(C)cc21`, the survival was 78%.
Consider `CC(C)OCCCn1c(SCC(N)=O)nc2c(sc3ccccc32)c1=O`, for which the survival is 92%.
Regarding `COc1ccc(CNC(=O)c2cc(=O)c3cc(C)ccc3o2)cc1`, the survival is 45% (active).
In the case of `CC(C)(C)c1ccc(C2Sc3ccccc3NC3=C2C(=O)c2ccccc23)cc1` (centres undefined) it was 98%; in that of `COc1cccc(N2CC(NC(=O)c3ccc4c(c3)OCO4)CC2=O)c1` (centres undefined), 92%.
Turning to `COc1ccc(-c2cc3nc(C)c(CCC(=O)Nc4cccc(C(F)(F)F)c4)c(C)n3n2)c(OC)c1`, the survival is 92%.
Turning to `COc1ccc(CCNC(=O)CCCn2c(SCC(N)=O)nc3cc4c(cc3c2=O)OCO4)cc1OC`, the survival is 72%.
For `CCSc1nsc(NC(=O)Nc2cccc(F)c2)n1` the value was 1% (active); for `CCc1ccccc1NC(=O)Cn1nnc(C(=O)NCc2cccc(OC)c2)c1N`, 70%; for `CCN(CCCNC(=O)c1c(C)oc2ncn(CC(C)C)c(=O)c12)Cc1ccccc1`, 83%.
With `CCOC(=O)Cn1c(=N)n(Cc2ccc(C(C)(C)C)cc2)c2ccccc21`, the survival was 103%.
For `O=S(=O)(Nc1nc2n(n1)C(c1ccc(F)cc1)C=C(c1ccccc1)N2)c1ccccc1` (centres undefined) the value was 73%.
In the case of `O=S(=O)(Nc1nc2n(n1)C(c1ccccc1)C=C(c1ccc(Cl)cc1)N2)c1ccccc1` (centres undefined) it was 47% (active).
As to `O=C(c1ccc(CS(=O)(=O)c2c(Cl)cccc2Cl)o1)N1CCN(c2ccccc2)CC1`, the survival is 107%.
With `Fc1ccc(CNc2ccc(N3CCCC3)cc2)cc1`, the survival is 97%.
Consider `CC(=O)N1CCC(N(Cc2ccc(C)o2)C(=O)Nc2ccc(C)cc2)CC1`, for which the survival is 96%.
In the case of `CC(C)CCNC(=O)c1ccc2c(c1)NC(=O)C(CS(=O)(=O)Cc1ccc(F)cc1)N2` (centres undefined) it was 80%; in that of `Cc1cccc(N2CCN(c3ncnc4c3nc3n4CCCCC3)CC2)c1C`, 95%.
For `Cc1ccc(CNC(=O)CCCCn2c(=O)c3ccccc3n(Cc3ccc(Cl)cc3)c2=O)cc1` the value was 105%; for `O=C(NCCCN1CCN(c2ccc(F)cc2)CC1)c1sc2ncccc2c1-n1cccc1`, 37% (active).
For `Cc1ccc(Nc2cc(C(=O)NC3CCCC3)c3ccccc3n2)c(C)c1` the value was 77%.
As to `Cc1ccc(C)c(NC(=O)c2cnc(N3CCCC3)nc2C)c1`, the survival was 94%.
For `COc1cc(C(=O)N(Cc2ccc(C(C)C)cc2)C2CCS(=O)(=O)C2)cc(OC)c1OC` (centres undefined) the value was 46% (active); for `COc1cccc(-c2cc(C(=O)Nc3ccc(OC)cc3OC)no2)c1`, 56%; for `CC(C)NC(=O)CCSc1nc(-c2ccc3c(c2)OCO3)cc(C(F)(F)F)n1`, 57%.
For the compound `Cc1nc(-c2ccc(Cl)cc2)sc1CCNC(=O)C(=O)Nc1ccccc1C#N`, the survival is 80%.
In the case of `COc1ccc(S(=O)(=O)c2cn(CC(=O)Nc3cc(C)ccc3C)c3ccccc3c2=O)cc1`, the survival is 86%.
For `Nc1nc(Nc2ccccc2F)sc1C(=O)c1ccc(Cl)cc1` the value was 2% (active).
For `COc1ccc(-c2nc3ccccc3o2)cc1NC(=O)COc1ccc(C(C)(C)C)cc1` the value was 4% (active); for `Cc1oc(-c2cccc(Cl)c2)nc1CSCC(=O)NCc1ccccc1Cl`, 0% (active).
In the case of `Cc1cccc(C(=O)Nc2ccc3nc(SCC(=O)N4CCCC4)sc3c2)c1` it was 58%; in that of `CC1=C(C(=O)Nc2ccc(C)cc2C)C(c2ccccc2C)n2ncnc2N1` (centres undefined), 100%; in that of `O=C(CSCc1ccccc1Cl)N/N=C/c1ccco1`, 101%.
Turning to `COc1ccc(N2CCN(C(=O)CCn3nc(C)c(S(=O)(=O)N4CCCC4)c3C)CC2)cc1`, the survival was 73%.
Regarding `O=C(NCC(c1cccnc1)N1CCc2ccccc2C1)c1ccc(F)c(F)c1` (centres undefined), the survival was 70%.
For `CCOCCCNC(=O)C(=O)Nc1c2c(nn1-c1ccc(OC)cc1)CSC2`, the survival is 83%.
Consider `Cn1c(-c2cccc(Br)c2)cnc1NCc1cccc(F)c1`, for which the survival was 28% (active).
For `Cn1nnnc1SCCCNCc1cccc(OCc2ccc(Cl)cc2)c1` the value was -3% (active).
With `O=C(COc1ccccc1Cl)Nc1nnc(S(=O)(=O)N2CCCC2)s1`, the survival is 39% (active).
`CCc1ccc(NCc2cc3ccc(OC)cc3n(CC(=O)Nc3ccccc3C)c2=O)cc1`: the survival was 83%.
In the case of `Cc1ccc(OC(=O)c2cccnc2)cc1` it was 97%; in that of `COc1ccccc1NC(=O)C(=O)c1cc(C)n(-c2cc(C)cc(C)c2)c1C`, 117%; in that of `COC(=O)CCNC(=O)NC(CCC(C)C)c1c(-n2cccc2)sc2c1CCN(C)C2` (centres undefined), 75%.
As to `CCn1cc(S(=O)(=O)c2cccc(C)c2)c(=O)c2cc(F)c(N3CCCC(C)C3)cc21` (centres undefined), the survival is 84%.
Take `CCCCS(=O)(=O)c1oc(-c2ccc(F)cc2)nc1S(=O)(=O)c1ccccc1`: the survival is 4% (active).
For `CS(=O)(=O)c1oc(-c2ccc(F)cc2)nc1S(=O)(=O)c1ccc(Cl)cc1` the value was -5% (active); for `CCN1C(=O)c2ccccc2Sc2ccc(NC(=O)COc3ccc(Cl)cc3)cc21`, 91%.
In the case of `CCC(=O)N1CCN(C(=O)CC)C1c1ccccc1` it was 93%; in that of `O=C(CCn1cnc2ccccc2c1=O)NCc1ccccc1Cl`, 77%.
As for `COc1ccc(S(=O)(=O)N2CCC(c3ccncc3)CC2)cc1Cl`, the survival was 124%.
In the case of `Nc1cccc(C(=O)NC23CC4CC(CC(C4)C2)C3)c1` it was 95%.
For `O=C(NCCCc1nc2ccccc2n1Cc1ccccc1F)c1ccco1` the value was 63%.
